From PubChem BioAssay AID504397 (Broad Institute, 2011)
Potency and affinity values are given separately. Active and inactive are the calls of the source. Where a call stands in place of a potency, no number is given. The rule behind the calls is not given here.

Assay: mammalian cell cytotoxicity, dose response, cytotoxicity control, plate reader, cherry-pick samples (AID 504397)
Conditions: plate reader viability; series mostly up to 35 µM

For `CCOC(=O)[C@@H]1[C@H]2COc3ccc(Br)cc3[C@@H]2N2C(=O)N(c3cccc(C)c3)C(=O)[C@]12C`, the outcome was “inactive”.
